# Measurements taken from the supplement of paper PMC6555819.
# Experiments:
# Experiment in all cases: PBM binding z-score (relative to random genomic background probes); higher = stronger binding; sequences stand for … in GC…GCGATTGACAGCGTAGAATGAAGG
# [1] = tested on: PPARg:RXRa DBDmut IVT, anti-RXR (DBD mutation: RXRa K156A/R161A, NR concentration 270 nM, RXRa partner concentration 90 nM)
# Procedure, shortened: (§1)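 Binding buffer was PBS pH 7.4 with 2% milk, 0.02% Triton X-100, 1 mM DTT, 0.2 mg/mL BSA and 0.4 mg/ml salmon testes DNA. In it, ligand-free nuclear receptor dimers were incubated 1 h on custom Agilent 4×180K protein-binding microarrays carrying double-stranded probes. Antibodies against each partner (one per run) detected binding, and z-scores were calculated against random background probes after regression normalization of scanned fluorescence.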
# [2] = tested on: PPARg:RXRa IVT, anti-PPARg (NR concentration 270 nM, RXRa partner concentration 90 nM)
# Procedure, shortened: as §1
# [3] = tested on: PPARg DBDmut:RXRa IVT, anti-PPARg (DBD mutation: PPARg1 K132A/R137A, NR concentration 270 nM, RXRa partner concentration 90 nM)
# Procedure, shortened: as §1
# [4] = tested on: PPARg DBDmut IVT, anti-PPARg (DBD mutation: PPARg1 K132A/R137A, NR concentration 270 nM)
# Procedure, shortened: as §1
# [5] = tested on: PPARg homodimer (NR concentration 180 nM)
# Procedure, shortened: as §1
# [6] = tested on: PXR:RXRa (NR concentration 270 nM, RXRa partner concentration 90 nM)
# Procedure, shortened: as §1
# [7] = tested on: PXR homodimer (NR concentration 270 nM)
# Procedure, shortened: as §1
# [8] = tested on: RARa:RXR (NR concentration 270 nM, RXRa partner concentration 90 nM)
# Procedure, shortened: as §1
# [9] = tested on: RARa homodimer (NR concentration 270 nM)
# Procedure, shortened: as §1
# [10] = tested on: RARb:RXRa (NR concentration 270 nM, RXRa partner concentration 90 nM)
# Procedure, shortened: as §1
Sequence,PBM binding z-score [1],PBM binding z-score [2],PBM binding z-score [3],PBM binding z-score [4],PBM binding z-score [5],PBM binding z-score [6],PBM binding z-score [7],PBM binding z-score [8],PBM binding z-score [9],PBM binding z-score [10]
TCATATAGGTAAATCCTAGGTGAAAGTCCGATCT,3.48,2.8,0.825,0.675,-0.358,0.68,0.175,1.11,0.51,0.592
ACTAGCAGGCCAAGTTTGGGTCACACAAACAAAG,0.756,1.65,0.166,-0.339,0.789,1.07,-0.0733,1.95,-0.318,1.91
CAAACTAGGTCACAGAGGTCAAAGACCGTGCGTA,8.39,9.08,7.99,2.78,5.75,6.86,10.2,7.44,2.59,5.37
ACTATTAGTTGACTTCGGGCAACCGATACGACGC,-0.0241,0.38,0.985,0.939,0.728,0.138,0.00546,0.411,0.245,0.417
AGTCAAAGTTCATCTATGTAACGTAAGATATGCT,0.144,2.33,0.955,1.14,3.7,5.09,5.26,3.82,1.52,4.89
AATACAGTGTCACTAGGCCAGAGTAGGTACGAAT,1.71,3.04,0.806,0.257,0.169,-0.342,-0.144,-0.182,-0.0529,1.06
CAAACTAGATCACGAAAGGTCAAAGTCGAATGAC,3.85,4.1,1.64,2.11,4.54,5.85,2.42,6.41,2.84,4.5
TCTAGTTGGTCAAGGGTCACACACTCGAAATGCG,2.52,5.1,1.64,0.978,4.73,4.32,0.895,5.98,2.83,3.94
GCTAGTTAGTCAGTAAAAGGTCACACACCGGTCG,0.245,2.45,0.12,0.0734,3.34,4.72,0.761,4.98,2.21,3.96
AATACAGGATCATCGTAGGCCAGAGTACGCACAG,-0.0409,0.414,0.728,0.381,0.342,0.111,0.257,0.723,0.87,0.16
CAGCCTAAGTCAGGGCCAGTATAGGAGGAACGTT,-0.358,-0.577,-1.05,-1.43,-0.193,-0.653,-0.125,-0.178,-0.484,-0.134
CCTACTAGGCCAAAAAGGTCATTGATGCCGATAA,5.03,4.58,-0.262,-0.187,2.71,4.88,5.01,5,1.4,4.09
ACTATTAGTTGACTGAGGGCAACCGATACGACGC,0.524,0.702,1.12,0.733,0.7,1.06,1.3,0.779,0.713,1.41
CCCAGTAGGTTATGGGGCATTCAGGCAACGGTGA,3.64,4.66,-0.461,-0.268,0.645,-0.0768,-0.414,0.112,-0.0462,0.967
ACTAGCAGGCCAAGGGTCGCTCAAGATTAGTCCG,0.554,1.95,-0.249,-1.1,0.333,0.247,-0.683,0.951,-0.617,1.35
ACAGACGGGTGAGTGAAGGTAACTCAGCTGGACG,-0.0722,0.467,2.8e-05,-1.31,0.113,-0.343,-0.231,0.0341,-0.176,0.0932
ATCGAGAGGTCGTGAGGTGAGTATACAGAAAGGC,0.135,2.04,1.16,0.618,1.02,2.66,0.102,3.54,0.567,3.05
ATCTCTAGGTAAATTTCAGTGAAAGATCGATAGA,1.2,1.5,1.22,1.58,0.671,0.0865,0.265,0.745,1.29,-0.125
CGAACTAGGTTATCCAGGACAGTGAATACATTGA,6.42,5.96,0.89,0.666,0.877,0.173,0.527,0.654,0.298,0.828

Sequence,PBM binding z-score [1],PBM binding z-score [2],PBM binding z-score [3],PBM binding z-score [4],PBM binding z-score [5],PBM binding z-score [6],PBM binding z-score [7],PBM binding z-score [8],PBM binding z-score [9],PBM binding z-score [10]
TTACCAAGGTGAGGGTCGTTGATCCCTCTGTAGA,1.3,2.21,-0.596,-0.428,0.109,0.865,-0.63,1.36,-0.812,1.45
TCTATTAGTTGAAGGGCAACCGCCGAGTCCGTTT,2.32,0.783,0.465,1.32,1.11,0.779,0.698,0.905,1.14,1.74
TCTATTAGTTGAAGGGCAAACGACGAGTCCGTTT,2.81,0.694,0.606,0.592,1.18,1.25,1.12,1.22,1.02,1.72
AGAATGAGGTTATACGTCGATCAGGGAAGAAAGT,2.6,2.09,0.671,0.354,0.876,0.925,0.396,1.51,0.313,1.34
ACTAGCAGGCCAAGTTTTGGTCACTCAAACAAAG,0.635,0.635,-0.425,-0.348,-0.321,-0.259,-0.809,0.113,-0.612,0.742
AGTCAAAGTTCAGGACGAGCTAACGTAAAGCACG,-0.565,1.33,0.323,-0.197,1.5,1.98,0.743,1.88,0.728,4.11
CCTTACTGGTCACTCCAGGTTATAGCATCGGAGT,0.949,1.07,0.287,0.23,0.774,0.989,0.586,0.883,1.05,1.53
CGAACTAGGTCAGACCAGGACAGTGAAGGATGAT,7.38,7.63,1.83,0.713,0.868,1.61,-0.171,1.37,-0.466,3.2
TCTATTAGTTGAGGGGCAACCGACGAGTCCGTTT,2.72,0.341,0.599,1.29,1.09,0.857,0.479,0.515,0.621,0.903
TAGCCTAGGTCATTGGGCCAGTATGGTACGCATC,2.56,3.68,0.116,0.266,1.26,1.38,-0.75,2.07,-0.00791,3.44
TAACCAAGGTGAAGGTCGTTGATCCCTCTGTAGA,1.46,2.78,-0.196,-0.741,0.785,1.48,0.489,1.92,-0.478,2.12
ATCTCTAGGTAACCATGTTCAGTGAATGCCGAAC,3.64,2.88,0.786,1.37,0.698,0.218,0.202,0.406,0.844,0.355
CGTCCAAGGTCAGCGAGGTCAGTGAATGCCGAGT,3.43,3.81,-0.776,-0.834,4.66,6.03,11.6,5.42,1.25,5.45
CGGCCTAGGTCAGGGCCAGTATAGGAGGAACGTT,0.747,1.22,-2.1,-2.32,-0.013,0.223,-0.954,0.858,-0.476,3.17
ACTTGCAGGCCAAGGGTCACTCAAGATTAGTCCG,2.34,4.29,0.459,-0.141,1.94,3.22,0.0748,3.99,0.96,3.6
TCACATAGGTAAAGGTGAAAGTCGAACGATATGA,2.47,2.45,0.764,0.579,1.1,1.19,0.504,1.75,1.33,2.05
CCTATGAGTTGACCATAAGGGCAACCGAAGCTCG,-0.0484,0.26,-0.849,-0.386,1.05,1.1,0.421,1.51,0.579,1.72
CCGACTGGGGCAGAAAGGCTACCATACCATCCGG,0.897,0.918,-0.746,-1.37,-0.0679,-0.836,-0.377,-0.589,0.0496,0.362
ATCTCTAGGTAGCAAGTTCAGTGAAAGAGAGGAC,0.208,0.604,0.0162,0.501,0.437,1.22,1.35,0.324,0.221,0.981
